Experimental data as given in paper PMC9838217, “Structure of SALL4 zinc finger domain reveals link between AT-rich DNA binding and Okihiro syndrome”.
Numbering of substitutions follows the chain as printed.

How the values were obtained:
Test in all cases: HT-SELEX; high values mean tight binding
Conditions in all cases: protein: recombinant; vector His6-GST; dsDNA, one strand shown
SALL4 ZFC4 WT (HT-SELEX) = molecular target: T1, SALL4 ZFC4 WT (HT-SELEX) (Mus musculus, UniProt Q8BX22 870-940)
T1 sequence: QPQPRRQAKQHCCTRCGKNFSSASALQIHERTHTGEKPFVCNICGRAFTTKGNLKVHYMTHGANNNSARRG
Outline: (§1)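 In triplicate selections of up to 6 cycles, purified recombinant mouse SALL4 zinc finger cluster 4 (residues 870–940, 1 µg) was incubated 10 min at room temperature with library DNA (1.5 µg, then 200 ng) in 100 µl of 10 mM Tris–HCl pH 7.5, 50 mM NaCl, poly(dI-dC) and DTT, and complexes were captured on Ni2+ beads, washed and PCR-amplified. Sequencing was done on MiSeq with scanning for 6-mers. The binding signal is each canonical k-mer's read fraction, reported as fold change against the initial random library.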

[1] = molecular target: T2, SALL4 ZFC4 R900W (HT-SELEX) (Mus musculus, UniProt Q8BX22 870-940, R900W)
T2 sequence: T1 sequence with R31W
Outline: as §1

[2] = molecular target: T3, SALL4 ZFC4 G921D (HT-SELEX) (Mus musculus, UniProt Q8BX22 870-940, G921D)
T3 sequence: T1 sequence with G52D
Outline: as §1

Row | Sequence | binding signal (SALL4 ZFC4 WT (HT-SELEX)) | binding signal [1] | binding signal [2]
1 | GACGTA | 0.666 ± 0.0264 fold-change vs cycle 0 | 0.752 ± 0.0315 fold-change vs cycle 0 | 0.823 ± 0.0398 fold-change vs cycle 0
2 | AGGTCC | 0.419 ± 0.0296 fold-change vs cycle 0 | 0.53 ± 0.0164 fold-change vs cycle 0 | 0.632 ± 0.0514 fold-change vs cycle 0
3 | AAGCTG | 0.608 ± 0.0202 fold-change vs cycle 0 | 0.708 ± 0.0215 fold-change vs cycle 0 | 0.801 ± 0.0274 fold-change vs cycle 0
4 | AAGCAT | 1.23 ± 0.027 fold-change vs cycle 0 | 1.26 ± 0.0143 fold-change vs cycle 0 | 1.273 ± 0.011 fold-change vs cycle 0
5 | TGAGAA | 1.37 ± 0.0413 fold-change vs cycle 0 | 1.49 ± 0.0497 fold-change vs cycle 0 | 1.38 ± 0.0987 fold-change vs cycle 0
6 | AGAGGA | 0.933 ± 0.0495 fold-change vs cycle 0 | 1.09 ± 0.0506 fold-change vs cycle 0 | 1.07 ± 0.0639 fold-change vs cycle 0
7 | TAATCA | 2.37 ± 0.116 fold-change vs cycle 0 | 2.13 ± 0.0839 fold-change vs cycle 0 | 1.88 ± 0.168 fold-change vs cycle 0
8 | GTAGTA | 1.29 ± 0.036 fold-change vs cycle 0 | 1.41 ± 0.0747 fold-change vs cycle 0 | 1.33 ± 0.0906 fold-change vs cycle 0
9 | AATCAT | 2.57 ± 0.14 fold-change vs cycle 0 | 2.12 ± 0.0633 fold-change vs cycle 0 | 1.93 ± 0.164 fold-change vs cycle 0
10 | CCGTTC | 0.364 ± 0.0226 fold-change vs cycle 0 | 0.435 ± 0.0276 fold-change vs cycle 0 | 0.511 ± 0.0586 fold-change vs cycle 0
11 | AAGAAG | 1.4 ± 0.0333 fold-change vs cycle 0 | 1.63 ± 0.0977 fold-change vs cycle 0 | 1.45 ± 0.147 fold-change vs cycle 0
12 | AAATTC | 1.76 ± 0.142 fold-change vs cycle 0 | 1.66 ± 0.0813 fold-change vs cycle 0 | 1.58 ± 0.109 fold-change vs cycle 0
13 | ATGAAG | 1.56 ± 0.0293 fold-change vs cycle 0 | 1.68 ± 0.108 fold-change vs cycle 0 | 1.51 ± 0.124 fold-change vs cycle 0
14 | AGTTCC | 0.848 ± 0.0309 fold-change vs cycle 0 | 0.972 ± 0.0535 fold-change vs cycle 0 | 0.98 ± 0.0319 fold-change vs cycle 0
15 | CAATGA | 1.32 ± 0.056 fold-change vs cycle 0 | 1.47 ± 0.0677 fold-change vs cycle 0 | 1.4 ± 0.0741 fold-change vs cycle 0
16 | CTGTTC | 0.771 ± 0.0432 fold-change vs cycle 0 | 0.893 ± 0.0123 fold-change vs cycle 0 | 0.959 ± 0.0166 fold-change vs cycle 0
17 | GATCCA | 0.791 ± 0.0326 fold-change vs cycle 0 | 0.883 ± 0.0218 fold-change vs cycle 0 | 0.996 ± 0.0315 fold-change vs cycle 0
18 | ATATGG | 1.44 ± 0.131 fold-change vs cycle 0 | 1.33 ± 0.0761 fold-change vs cycle 0 | 1.28 ± 0.0676 fold-change vs cycle 0
19 | AAAATT | 3.32 ± 0.292 fold-change vs cycle 0 | 2.14 ± 0.119 fold-change vs cycle 0 | 1.94 ± 0.175 fold-change vs cycle 0
20 | AACTGC | 0.6 ± 0.0299 fold-change vs cycle 0 | 0.647 ± 0.0277 fold-change vs cycle 0 | 0.741 ± 0.0348 fold-change vs cycle 0
21 | AGCGAG | 0.337 ± 0.0112 fold-change vs cycle 0 | 0.393 ± 0.0228 fold-change vs cycle 0 | 0.519 ± 0.0797 fold-change vs cycle 0
22 | GGTTAA | 1.23 ± 0.0345 fold-change vs cycle 0 | 1.4 ± 0.0959 fold-change vs cycle 0 | 1.3 ± 0.0896 fold-change vs cycle 0
23 | GATCAC | 0.862 ± 0.0581 fold-change vs cycle 0 | 1.01 ± 0.0278 fold-change vs cycle 0 | 1.11 ± 0.0305 fold-change vs cycle 0
24 | AGTGCA | 0.627 ± 0.0465 fold-change vs cycle 0 | 0.704 ± 0.0363 fold-change vs cycle 0 | 0.802 ± 0.0221 fold-change vs cycle 0
25 | ACCAAG | 0.816 ± 0.0198 fold-change vs cycle 0 | 0.935 ± 0.0459 fold-change vs cycle 0 | 0.983 ± 0.0112 fold-change vs cycle 0
26 | CCGAGA | 0.385 ± 0.0394 fold-change vs cycle 0 | 0.459 ± 0.0241 fold-change vs cycle 0 | 0.548 ± 0.059 fold-change vs cycle 0
27 | ATATCC | 1.52 ± 0.0519 fold-change vs cycle 0 | 1.43 ± 0.0827 fold-change vs cycle 0 | 1.37 ± 0.0764 fold-change vs cycle 0
28 | GACTAA | 1.21 ± 0.0577 fold-change vs cycle 0 | 1.39 ± 0.093 fold-change vs cycle 0 | 1.3 ± 0.0798 fold-change vs cycle 0
29 | ATAGGG | 0.829 ± 0.0359 fold-change vs cycle 0 | 0.924 ± 0.0323 fold-change vs cycle 0 | 0.954 ± 0.0273 fold-change vs cycle 0
30 | AGAACT | 1.36 ± 0.0489 fold-change vs cycle 0 | 1.545 ± 0.00829 fold-change vs cycle 0 | 1.43 ± 0.129 fold-change vs cycle 0
